Screening results as filed in PubChem BioAssay.
Rows were chosen to be rich in hits. Some 1.2% of all compounds tested hit in one or more screens of this group.
PglD DTNB: PglD (C. jejuni) enzyme inhibition; inhibition, % at 12.5 µM; purified PglD enzyme, DTNB colorimetric CoA detection; AID 602405; hit rate 0.098% among 360,000; in the data active means inhibition above about 16%, passing the limit was not always enough; inconclusive means no clear call, values can overlap the other calls
NSD2 HMT inh: NSD2 (human) methyltransferase inhibition. O96028. NSD2 peptide methylation, AlphaScreen, 120 min. inhibition, % at 12.5 µM. hit rate 0.54% among 310,000. AID 743445; in the data active means inhibition above about 50%
miR-122 sensor: blocks miR-122 activity in Huh7 sensor cells; Huh7 miR-122 Renilla luciferase sensor, 48 h; neutral wells = 0, positive control = 100; activation (reporter increase), % at 12.5 µM; hit rate 0.3% among 340,000; AID 602342;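 active means mean replicate activation score at least 90 and every replicate individually at or above 90; inconclusive means only one of the two criteria met; inactive means neither criterion met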;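 further: higher luciferase means less miR-122 activity so hits act as miR-122 inhibitors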
Statin myotox sup: suppressors of simvastatin-induced myotoxicity in C2C12 myotubes; AID 602340; hit rate 0.78% among 330,000; rescue of ATP level, % at 7.49 µM; ATP luminescence, 48 h; scaled: DMSO 0, geranylgeraniol control 100;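 active means mean ATP rescue above about 67%, or every replicate alone reaching that limit, limit read from the data, passing the limit was not always enough; inconclusive means no clear call, values can overlap the other calls; inactive means mean under the limit and some replicate under it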;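 further: myotubes were challenged with 10 µM simvastatin during compound exposure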
PglD confirm: blocks Campylobacter jejuni PglD acetyltransferase activity; shares compounds with PglD DTNB; Purified C. jejuni PglD, DTNB absorbance 412 nm; inhibition, % at 20 µM; 320 tested, under 10 active; AID 743156;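 active means mean inhibition across replicates of at least 20% with every single replicate also at 20% or more; inconclusive means mean inhibition at least 20% but some replicate falls below 20%; inactive means mean inhibition under 20% and not all replicates reach it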;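 further: initial rate of CoA release by acetyl transfer from AcCoA to the UDP-4-amino sugar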
Numbers stand for hits; – = inactive; ? = inconclusive; · = no result shown.

SMILES	PglD DTNB	NSD2 HMT inh	miR-122 sensor	Statin myotox sup	PglD confirm
O=C(C[C@@H]1CC[C@H](NS(=O)(=O)c2ccc(F)cc2)[C@@H](CO)O1)NC1CCCCC1	–	·	·	–	·
CC(C)(C)CN1CCNC(=O)C1CC(=O)N1CCN(c2ccccc2)CC1 (configuration not stated)	–	–	–	–	·
O=C(O)C[C@H]1CC[C@H](NC(=O)Nc2ccccc2)[C@@H](CO)O1	–	·	·	–	·
O=C(N[C@H]1CC[C@@H](CCn2cc(-c3ccccc3)nn2)O[C@H]1CO)c1ccccc1F	–	·	·	–	·
COc1ccc(CONS(=O)(=O)c2ccc(NC(C)=O)cc2)cc1Cl	22	–	–	–	–
CC(C)(C)OC(=O)N[C@@H](Cc1c[nH]c2ccccc12)c1nnc(SCC(N)=O)o1	–	–	–	–	·
COc1ccc(-c2ccc3n(c2=O)C[C@H]2[C@H](CO)[C@@H](C(=O)N4CCCCC4)[C@@H]3N2C)cc1	–	·	–	–	·
C[C@H](NC(=O)C[C@H]1CC[C@H]2[C@@H](COC[C@@H](O)CN2C(=O)Nc2cc(Cl)cc(Cl)c2)O1)c1ccccc1	–	·	–	–	·
COc1ccc(CNCc2cccc(Cl)c2)cc1	30	–	–	·	–
Cc1ccccc1OCC(=O)N/N=C/c1cc2ccccc2nc1Cl	26	–	–	–	–
CCN1C(=O)CC(N2CCN(c3ccc(Cl)cc3)CC2)C1=O (configuration not stated)	35	–	–	·	–
CSc1cnc2c(=O)n(C)c(=O)[nH]c2n1	·	–	·	·	·
COc1ccc(-c2noc(Cc3ccccc3OC)n2)cc1	–	·	–	–	·
Cc1ccccc1N(C(=O)c1snc(C(N)=O)c1N)C(C(=O)NC1CCCCC1)c1ccc(O)cc1 (configuration not stated)	–	–	–	–	·
O=C(/C(=N/N=C/c1ccc(O)c(O)c1O)c1ccccc1)c1ccccc1	–	–	–	·	·
C[C@H](CO)N1C[C@H](C)[C@@H](CN(C)Cc2ccc(C(F)(F)F)cc2)Oc2c(NS(=O)(=O)c3cccs3)cccc2C1=O	–	·	–	–	·
CCCCCn1ccc(=N)cc1	–	–	–	–	·
CO[C@@H]1CN(C)C(=O)c2ccc(NC(=O)C3CCC3)cc2OC[C@@H](C)N(Cc2cccnc2)C[C@@H]1C	–	·	–	–	·
CC(C)c1ccc(NC(=O)CSc2nnc(CN3CCOCC3)n2C)cc1	99	–	–	–	–
COc1ccc([N+](=O)[O-])cc1NC(=O)CCN1CCOCC1	21	–	–	–	–
O=C1C(=O)N(CCO)C(c2ccccc2)/C1=C(\O)c1ccccc1 (configuration not stated)	–	·	–	–	·
Cc1cc(NC(=O)C2CCN(S(=O)(=O)c3cnc[nH]3)CC2)ccc1Br	28	–	–	–	–
Cc1c(F)cccc1NC(=O)CCCCCC1NC(=O)NC1C (configuration not stated)	–	·	–	–	·
COc1cc(CC(=O)NCc2ccco2)cc(OC)c1OC	22	–	–	–	–
COC(=O)NCc1cccc(CNC(=O)OC)c1	30	–	–	–	–
SMILES	PglD DTNB	NSD2 HMT inh	miR-122 sensor	Statin myotox sup	PglD confirm
Cc1cc(C(=O)Nc2cccc3c2O[C@@H](CN(C)C(=O)Nc2ccc4c(c2)OCO4)[C@@H](C)CN([C@H](C)CO)C3=O)n(C)n1	–	·	–	–	·
Cn1cnnc1SCC(C)(C)NS(=O)(=O)c1ccc(Cl)cc1	29	–	–	–	?
COc1ccc(NC(=O)N2CCCc3cc(C)ccc32)c(OC)c1	30	–	·	·	–
Cc1c(C(=O)NC(C)C)sc2ncn(CC(=O)N3CCC(C)CC3)c(=O)c12	24	–	–	–	–
CCNC(=O)C1CC(=O)N(Cc2ccc3c(c2)OCO3)C(=Nc2ccc(OCC)cc2)S1 (configuration not stated)	24	–	–	–	–
CCOC(=O)C1CCN(c2c(NCc3ccc(C(=O)NCCC(C)C)cc3)c(=O)c2=O)CC1	–	–	–	–	·
COc1cccc(-n2nnnc2SCC(=O)NCCc2ccc(OC)c(OC)c2)c1	·	–	·	·	·
C=CCNc1nc(Cl)nc(Nc2ccc(OCC)cc2)n1	29	–	–	·	–
CC(=O)c1cccc(NC(=O)NCc2cccnc2)c1	22	–	–	–	–
COc1ccc(C)cc1S(=O)(=O)Nc1ccccc1	·	–	–	·	·
O=C(NCCN1CCCCC1)Nc1ccc(F)cc1F	24	–	–	–	–
O=C(NCCC1=CCCCC1)c1cnsn1	42	–	–	–	–
CO[C@@H]1CN(C)C(=O)c2cc(NC(=O)Nc3ccccc3F)ccc2OC[C@@H](C)NC[C@@H]1C	–	·	–	–	·
COc1cccc(NC(=O)N2C[C@H](O)COC[C@H]3O[C@@H](CC(=O)NC4Cc5ccccc5C4)CC[C@@H]32)c1	–	·	–	–	·
O=C(C1CCCC1)N1C[C@H]2[C@@H](c3ccccc31)[C@@H](CO)N2C(=O)Nc1cccc(F)c1	–	·	–	–	·
O=C(O)c1[nH]c2ccccc2c1C(c1ccccc1)c1c(C(=O)O)[nH]c2ccccc12	–	–	–	–	·
O=C(O)CN1C(=O)/C(=C\c2cccc(OCc3ccc(Cl)cc3)c2)SC1=S	–	–	–	–	·
O=C(Cc1ccccc1)N[C@H]1CC[C@H](CC(=O)N2CCOCC2)O[C@@H]1CO	–	·	·	–	·
CC(C(=O)N1CCCc2c1c(=O)oc1ccc(O)cc21)N1CCc2ccccc2C1 (configuration not stated)	23	–	–	·	–
CC(O)(c1cccnc1)c1nc(-c2ccc3ccccc3c2)cs1 (configuration not stated)	22	–	–	–	–
O=C1C2C3c4ccccc4C(c4ccccc43)C2C(=O)N1Cc1ccco1 (configuration not stated)	24	–	–	–	–
CCn1c(=O)c(C(C)=O)nc2ccccc21	–	–	–	–	·
CCn1c(SCc2nc3sc(C(=O)O)c(C)c3c(=O)[nH]2)nc2ccccc21	28	–	–	–	47
CN(c1ccccc1)S(=O)(=O)c1ccc2[nH]c(=O)oc2c1	29	–	–	–	–
Fc1ccc(CNc2ccccn2)cc1	–	–	–	–	·
SMILES	PglD DTNB	NSD2 HMT inh	miR-122 sensor	Statin myotox sup	PglD confirm
Cc1ccc(C(=O)COC(=O)CCCC(=O)Nc2cc(C(F)(F)F)ccc2Cl)cc1C	24	–	–	·	–
C[C@@H]1CN([C@H](C)CO)C(=O)c2cc(NC(=O)c3ccncc3)ccc2O[C@@H]1CN(C)C(=O)Nc1ccc2c(c1)OCO2	–	·	–	–	·
C[C@@H]1CN([C@@H](C)CO)C(=O)c2cccc(NS(=O)(=O)c3ccc(Cl)cc3)c2O[C@H]1CN(C)C(=O)Nc1ccccc1	–	·	–	–	·
O=C(CSc1ccccc1)NCCc1ccc(F)cc1	76	–	·	–	–
CC1=CC(=NOC(=O)/C=C/c2ccccc2)C=C(C)C1=O	28	·	–	–	–
CCN(CC)CC(=O)Nc1sc(C)cc1C(=O)c1ccc(C)cc1	22	–	–	–	–
